Results on 27 compounds are retold here after the supplement of paper PMC13380429.

Test [1] deals with Vero E6 infected with SARS-CoV-2. The test is described as follows: morphology score (similarity to uninfected cells); higher = more like uninfected cells. To be noted: 24 h.
For test [2] the test system is unchanged. The test can be described thus: SARS-CoV-2 infection rate relative to infected DMSO; higher = more infection, active = 60 or less. To be noted: 24 h.

`COC(=O)[C@@H]1[C@H]2C[C@H]3c4[nH]c5ccccc5c4CCN3C[C@@H]2CC[C@@H]1O` [yohimbine] (10 µM) returned a morphology score in test [1] of 0.0665. Also, the SARS-CoV-2 infection rate in test [2] is 109% (inactive).
Take `CCCCCCOc1nsnc1C1=CCCN(C)C1` [xanomeline] (10 µM): the morphology score in test [1] amounted to 0.44. Further, the SARS-CoV-2 infection rate in test [2] is 71.5% (inactive).
The matching figures for `CCC(CC)CC1(C(=O)Nc2ccccc2SC(=O)C(C)C)CCCCC1` [dalcetrapib] (10 µM): 0.152 and 111% (inactive).
`Cc1ccnc2c1CCCC2C(N)=S` (centres undefined) [isotiquimide] (10 µM): the morphology score in test [1] was found to be 0.0559. Also, the SARS-CoV-2 infection rate in test [2] was 113% (inactive).
In the same order, the values of `NCC(=O)Nc1ccc(-n2nc(C(F)(F)F)cc2-c2ccc3c(ccc4ccccc43)c2)cc1` (0.833333 µM) are -0.089 and 99.5% (inactive).
For the compound `Oc1ccc(-c2nc(-c3ccc(F)cc3)c(-c3ccncc3)[nH]2)cc1` (10 µM), the morphology score in test [1] stood at 0.313. Further, the SARS-CoV-2 infection rate in test [2] was 71% (inactive).
The matching figures for `CCCn1c(=O)c2nc(-c3ccccc3)[nH]c2n(CCC)c1=O` [1,3-dipropyl-8-phenylxanthine] (10 µM): 0.102 and 104% (inactive).
The matching figures for `C=C[C@]1(C)C[C@@H](OC(=O)CS[C@@H]2C[C@H]3CC[C@@H](C2)N3C)[C@]2(C)[C@H](C)CC[C@]3(CCC(=O)[C@H]32)[C@@H](C)[C@@H]1O` [retapamulin] (10 µM): 0.0286 and 109% (inactive).
`CC(C)c1cc(-c2n[nH]c(=O)n2-c2ccc3c(ccn3C)c2)c(O)cc1O` [ganetespib] (0.833333 µM) had a morphology score in test [1] of 0.0711. In test [2], the SARS-CoV-2 infection rate was 111% (inactive).
The matching figures for `COc1ccc2c(C(=S)N(C)CC(=O)O)cccc2c1C(F)(F)F` [tolrestat] (10 µM): -0.0111 and 108% (inactive).
The matching figures for `O=C(CCCN1CCC2(CC1)C(=O)NCN2c1ccccc1)c1ccc(F)cc1` [spiperone] (10 µM): 0.763 and 22% (active).
In the same order, the values of `Nc1nc(=O)n([C@H]2C[C@H](O)[C@@H](CO)O2)cc1F` [fdcyd] (10 µM) are -0.201 and 97.5% (inactive).
For `CO[C@@]1(NC(=O)CSCC#N)C(=O)N2C(C(=O)O)=C(CSc3nnnn3C)CS[C@@H]21` [cefmetazole] (10 µM), in test [1], the morphology score was determined as 0.148. Further, the SARS-CoV-2 infection rate in test [2] was 98.5% (inactive).
In the same order, the values of `COC(=O)C1=C(C)NC(C)=C(C(=O)OCC(C)C)C1c1ccccc1[N+](=O)[O-]` (centres undefined) [nisoldipine] (0.833333 µM) are -0.0369 and 112% (inactive).
The matching figures for `CC(C)Cn1cnc2c1c(=O)n(C)c(=O)n2C` [isbufylline] (10 µM): -0.0146 and 106% (inactive).
Consider `CC(C)C[C@H](NC(=O)[C@@H]1CCCN1)C(=O)NCC(N)=O` [prolylleucylglycinamide] (10 µM), for which, in test [1], the morphology score stood at 0.103. Moreover, the SARS-CoV-2 infection rate in test [2] is 99% (inactive).
In the same order, the values of `N#C/C(=C\c1ccc(O)c(O)c1)C(=O)NCc1ccccc1` (10 µM) are 0.214 and 98% (inactive).
With `Cc1ccc(O)c([C@H](CCN(C(C)C)C(C)C)c2ccccc2)c1` [tolterodine] (10 µM), in test [1], the morphology score was 0.35. The SARS-CoV-2 infection rate in test [2] is 77.5% (inactive).
In the same order, the values of `CCOc1nc2cccc(C(=O)O)c2n1Cc1ccc(-c2ccccc2-c2noc(=O)[nH]2)cc1` [azilsartan] (10 µM) are 0.0851 and 109% (inactive).
With `C=CC(=O)Nc1cccc(Nc2nc(Nc3ccc(N4CCN(C(C)=O)CC4)cc3OC)ncc2C(F)(F)F)c1` [rociletinib] (10 µM), the morphology score in test [1] was -0.408. Further, the SARS-CoV-2 infection rate in test [2] is 106% (inactive).
The matching figures for `O=[N+]([O-])c1nccn1CC(O)CN1CCCCC1` (centres undefined) [pimonidazole] (10 µM): 0.0622 and 108% (inactive).
In the same order, the values of `COc1cccc([C@H](O)C2CCN(CCc3ccc(F)cc3)CC2)c1OC` [volinanserin] (10 µM) are -0.147 and 110% (inactive).
In the same order, the values of `OCCN(CCO)c1nc(N2CCCCC2)c2nc(N(CCO)CCO)nc(N3CCCCC3)c2n1` [dipyridamole] (10 µM) are 0.26 and 90.5% (inactive).
On to `O=C(O)c1cnn(-c2nc3cc(OC(F)(F)F)c(Cl)cc3[nH]2)c1` (10 µM), for which the morphology score in test [1] is 0.316. Moreover, the SARS-CoV-2 infection rate in test [2] is 88.5% (inactive).
In the same order, the values of `FC(F)(F)C(F)(F)C(F)(F)C(F)(F)C(F)(F)C(F)(F)C(F)(F)C(F)(F)Br` [perflubron] (10 µM) are 0.0887 and 102% (inactive).
With `CCCCCCCCCC(=O)OCCN1CCN(CCCN2c3ccccc3Sc3ccc(C(F)(F)F)cc32)CC1` [fluphenazine-decanoate] (10 µM), the morphology score in test [1] is -0.147. Further, the SARS-CoV-2 infection rate in test [2] was 112% (inactive).
`COc1ccc2cc(-c3nc(-c4ccc([S+](C)[O-])cc4)[nH]c3-c3ccncc3)ccc2c1` (centres undefined) [tie2-kinase-inhibitor] (10 µM) yielded a morphology score in test [1] of 0.619. Further, in test [2], the SARS-CoV-2 infection rate was 72.5% (inactive).
